Bioassay records: PubChem BioAssay, The Scripps Research Institute Molecular Screening Center
ssDAF12 agonist = activates DAF-12 receptor from parasite S. stercoralis; HEK293 ssDAF-12/GRIP1 lit1-tk-luc reporter, luminescence; % of 3 µM dafachronic acid response; activation, % at 6.8 µM; 370,000 tested, 1% active;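 active means activation above the mean over all tested compounds plus 3 SD, cut at about 0.9% in these data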;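 further: 0% = DMSO-only wells and 100% = 3 µM delta7-dafachronic acid wells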
hgDAF-12 ag = activates the H. glycines DAF-12 receptor ligand-binding domain | HEK293 GAL4-hgDAF12 UAS-luciferase reporter, agonist luminescence; normalized to butyrate control | activation, % at 6.8 µM | 370,000 tested, 1.8% active;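 active means activation above a cutoff set at the mean of all screened compounds plus 3 SD, cut at about 10% in these data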;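 further: 0% = DMSO wells and 100% = sodium butyrate wells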
DAX1 inh-1 = DAX1 (NR0B1) inhibition, primary screen | HEK293T StAR-luciferase reporter, SF-1/DAX-1 repression relief | inhibition, % at 6.8 µM | 370,000 tested, 1.1% active | AID 652010;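 active means inhibition above the mean over all tested compounds plus 3 SD, cut at about 3.6% in these data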;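 further: 0% = DAX-1 cells with DMSO and 100% = cells lacking DAX-1 with DMSO; higher inhibition means more luminescence from relief of DAX-1 repression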
hcDAF-12 act = activators of H. contortus DAF-12 nuclear receptor; HEK293 hcDAF-12 lit1-tk-luc reporter, luminescence; 0% DMSO, 100% Δ7-dafachronic acid; activation, % at 6.8 µM; 370,000 tested, 1.4% active;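 active means activation above the mean of all tested compounds plus 3 SD, cut at about 5.5% in these data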;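 further: 100% = response to 3 µM Δ7-dafachronic acid high control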
DAX1 inh-2 = inhibits human nuclear receptor DAX1; inhibition, % at 6.75 µM; 340,000 tested, 0.99% active; HEK293 Gal4-DAX1 luciferase reporter, luminescence;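 active means inhibition above the mean over all tested compounds plus 3 SD, cut at about 4.2% in these data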;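 further: 0% = DAX1-transfected cells with DMSO and 100% = empty-vector control cells with DMSO; inhibition shows as a rise in luminescence from relieved DAX1 repression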
Target sequence (P51843 207-470 limits assumed): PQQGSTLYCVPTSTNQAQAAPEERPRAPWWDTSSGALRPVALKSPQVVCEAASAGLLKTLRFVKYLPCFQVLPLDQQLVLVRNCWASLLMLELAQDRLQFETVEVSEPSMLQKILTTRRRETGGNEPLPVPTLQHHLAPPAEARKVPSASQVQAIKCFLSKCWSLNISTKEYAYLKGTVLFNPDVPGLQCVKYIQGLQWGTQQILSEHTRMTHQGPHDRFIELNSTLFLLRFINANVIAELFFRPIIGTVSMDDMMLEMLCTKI
DAX1 inh confirm = confirmation of human DAX1 (NR0B1) inhibitors | AID 652134 | HEK293T StAR-promoter luciferase reporter, SF-1/DAX-1 repression | inhibition, % at 6.8 µM | shares compounds with DAX1 inh-1 | 2,400 tested, 87% active;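 active means inhibition above the average of every tested compound plus 3 SD, cut at about 3.8% in these data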;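 further: 0% = DAX-1 cells with DMSO and 100% = no DAX-1 control cells with DMSO; active compounds raise luminescence by relieving repression of the StAR reporter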
Target sequence (P51843 whole entry, looked up): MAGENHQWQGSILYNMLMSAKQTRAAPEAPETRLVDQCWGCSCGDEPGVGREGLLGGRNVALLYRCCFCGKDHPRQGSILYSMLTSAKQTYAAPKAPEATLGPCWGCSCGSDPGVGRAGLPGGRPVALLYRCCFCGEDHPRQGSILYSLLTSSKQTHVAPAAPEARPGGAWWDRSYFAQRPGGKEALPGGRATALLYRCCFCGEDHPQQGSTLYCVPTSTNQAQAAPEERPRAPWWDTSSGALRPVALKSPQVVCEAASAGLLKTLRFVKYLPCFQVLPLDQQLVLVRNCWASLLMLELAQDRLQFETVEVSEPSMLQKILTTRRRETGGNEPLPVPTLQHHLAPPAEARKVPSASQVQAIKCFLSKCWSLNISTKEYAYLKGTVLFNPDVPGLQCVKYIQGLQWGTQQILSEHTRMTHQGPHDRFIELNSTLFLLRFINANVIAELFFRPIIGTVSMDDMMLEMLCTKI
SF1 AF2mut Luc = nonselective inhibitor or artifact in SF-1 mutant DAX1 counter-screen; shares compounds with DAX1 inh-1; HEK293 StAR-luciferase, SF-1 AF2 mutant, luminescence; 2,400 tested, 78% active; AID 652136; inhibition, % at 6.8 µM;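 active means inhibition above the mean of all tested compounds plus 3 SD, cut at about 3% in these data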;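 further: 0% = DAX-1 transfected cells with DMSO and 100% = cells without DAX-1 with DMSO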
LXRb hcDAF ctr = LXR-beta agonism as hcDAF-12 counter-screen. 3,400 tested, under 10 active. HEK293 Gal4-LXR tk-luc reporter, luminescence, 24 h; normalized: DMSO 0%, positive control 100%. shares compounds with hcDAF-12 act. activation, % at 6.8 µM;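 active means mean percent activation of the reporter above a cutoff set as the average over tested compounds plus their standard deviation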
hcDAF12 conf = confirmation of H. contortus DAF-12 agonists; 3,400 tested, 61% active; shares compounds with hcDAF-12 act; activation, % at 6.8 µM; HEK293 hcDAF-12 lit1-tk-luc reporter, luminescence; % of Δ7-dafachronic acid response; AID 743032;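 active means mean activation across triplicate tests above the threshold derived from the earlier primary screen, cut at about 5.5% in these data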;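 further: 0% = DMSO only wells and 100% = 3 µM Δ7-dafachronic acid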
hgDAF12 ag = confirmation of H. glycines DAF-12 agonists | shares compounds with hgDAF-12 ag | AID 743050 | HEK293 GAL4-hgDAF12 luciferase reporter, agonist mode; percent of butyrate response | activation, % at 6.8 µM | 3,300 tested, 80% active;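 active means mean activation over triplicate wells above the hit cutoff derived from the earlier primary screen, cut at about 11% in these data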;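 further: 0% = DMSO low control and 100% = 2 mM sodium butyrate high control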
LXR ag 2 = counter-screen for DAF-12 agonists: agonists of human LXR-beta | shares compounds with hgDAF-12 ag | activation, % at 6.8 µM | 3,300 tested, under 10 active | HEK293 Gal4-LXR luciferase reporter, 24 h;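 active means mean activation of the triplicate above a set limit carried over from the primary screen, none filed active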
An asterisk follows results filed as active. Most compounds without a hit are left out; they make up all but 4.1% or so of the library.

What do the screens show for `CCOC(=O)[C@]12CCCC=C1N(Cc1ccccc1)C(=O)[C@H](CC(=O)NCc1ccccc1)C2`?
ssDAF12 agonist: -1.3; hgDAF-12 ag: 0.4; DAX1 inh-1: -0.4; hcDAF-12 act: -0.1

What do the screens show for `CC(C)C[C@H](NC(=O)OCC1c2ccccc2-c2ccccc21)C(=O)O`?
ssDAF12 agonist: 0.3; hgDAF-12 ag: 15.9*; DAX1 inh-1: 5.8*; hcDAF-12 act: 1.0; DAX1 inh-2: 1.3; DAX1 inh confirm: 6.6*; SF1 AF2mut Luc: 5.8*; hgDAF12 ag: 11.8*; LXR ag 2: 0.4

Results for COC(=O)N/N=C/c1c[nH]c2ccccc12 ?
ssDAF12 agonist: 0.7; hgDAF-12 ag: 5.4; DAX1 inh-1: 0.2; hcDAF-12 act: 5.5; DAX1 inh-2: -0.1

What do the screens show for `CC(C)Cn1c(=O)c(C(=O)NCc2ccc3c(c2)OCO3)c(O)c2ccccc21`?
ssDAF12 agonist: -0.3; hgDAF-12 ag: 3.2; DAX1 inh-1: -0.5; hcDAF-12 act: -0.6; DAX1 inh-2: 1.0

What do the screens show for `C=C(C)C(=O)Nc1ccc2nn(-c3ccccc3O)nc2c1`?
ssDAF12 agonist: 1.6*; hgDAF-12 ag: 20.4*; DAX1 inh-1: 7.9*; hcDAF-12 act: 8.0*; DAX1 inh-2: 2.2; DAX1 inh confirm: 13.4*; SF1 AF2mut Luc: 7.7*; LXRb hcDAF ctr: 2.0; hcDAF12 conf: 10.1*; hgDAF12 ag: 20.3*; LXR ag 2: 1.0

How did c1ccc(-c2csc(CN3CCCCC3)n2)cc1 do in these assays?
ssDAF12 agonist: 0.9*; hgDAF-12 ag: 19.4*; DAX1 inh-1: 5.3*; hcDAF-12 act: 7.1*; DAX1 inh-2: 3.2; DAX1 inh confirm: 8.2*; SF1 AF2mut Luc: 4.8*; LXRb hcDAF ctr: 2.1; hcDAF12 conf: 9.2*; hgDAF12 ag: 18.4*; LXR ag 2: 1.2

Results for COc1cc(OC)cc(C(=O)NCC(=O)OCc2nc3ccccc3s2)c1 ?
ssDAF12 agonist: 1.8*; hgDAF-12 ag: 13.6*; DAX1 inh-1: 4.8*; hcDAF-12 act: 11.2*; DAX1 inh-2: 6.9*; DAX1 inh confirm: 12.7*; SF1 AF2mut Luc: 7.4*; LXRb hcDAF ctr: 0.7; hcDAF12 conf: 11.5*; hgDAF12 ag: 13.5*; LXR ag 2: 0.5

What do the screens show for `Cc1ccc(C(=O)NC2CCN(CC(=O)NCc3cccs3)CC2)cc1`?
ssDAF12 agonist: -1.0; hgDAF-12 ag: -0.7; DAX1 inh-1: 1.6; hcDAF-12 act: -0.4; DAX1 inh-2: 1.0

Results for COc1ccc2oc(=Nc3ccccc3)c(-c3nc4ccccc4[nH]3)cc2c1 ?
ssDAF12 agonist: 3.8*; hgDAF-12 ag: 21.0*; DAX1 inh-1: 5.0*; hcDAF-12 act: 22.4*; DAX1 inh-2: 1.4; DAX1 inh confirm: 3.7*; SF1 AF2mut Luc: 1.7; LXRb hcDAF ctr: 0.8; hcDAF12 conf: 8.0*

How did COc1ccc(C(=O)c2oc3ccc(OC)cc3c2N)cc1 do in these assays?
ssDAF12 agonist: -0.6; hgDAF-12 ag: 20.7*; DAX1 inh-1: 6.1*; hcDAF-12 act: 3.2; DAX1 inh-2: 2.8; DAX1 inh confirm: 12.2*; SF1 AF2mut Luc: 5.8*; hgDAF12 ag: 14.8*; LXR ag 2: 0.8

How did NC(=O)C1CCN(c2nc3c(S(=O)(=O)c4ccccc4)nnn3c3ccccc23)CC1 do in these assays?
ssDAF12 agonist: -1.3; hgDAF-12 ag: -2.8; DAX1 inh-1: 0.1; hcDAF-12 act: -0.8; DAX1 inh-2: 0.5

Results for C/C(=N\NC(=O)c1nn(C)c(C)c1Br)c1cccc(NC(=O)c2ccoc2C)c1 ?
ssDAF12 agonist: 0.2; hgDAF-12 ag: 16.5*; DAX1 inh-1: 5.0*; hcDAF-12 act: 5.9*; DAX1 inh-2: 2.5; DAX1 inh confirm: 0.6; SF1 AF2mut Luc: 0.6; hgDAF12 ag: 4.7; LXR ag 2: 0.3

What do the screens show for `C=CC[C@@H](Cc1ccc(F)cc1)C(=O)OC[C@@H]1CCCN1C(=O)[C@@H](CC=C)CC(=O)N[C@H](CO)Cc1ccccc1`?
ssDAF12 agonist: -1.7; hgDAF-12 ag: -6.4; DAX1 inh-1: -1.2; hcDAF-12 act: -4.3; DAX1 inh-2: -2.5

Results for C[C@@H]1/C=C/CC(=O)N2[C@H](CC(=O)N[C@@H]1c1ccccc1)C[C@@H](C)[C@H]2c1ccccc1 ?
ssDAF12 agonist: -1.0; hgDAF-12 ag: -1.2; DAX1 inh-1: -0.4; hcDAF-12 act: 0.2

How did COC(=O)N/N=C(\C)c1ccco1 do in these assays?
ssDAF12 agonist: 0.8; hgDAF-12 ag: -2.6; DAX1 inh-1: -0.3; hcDAF-12 act: -0.3

Results for O=C(NCc1ccccc1)C(c1ccccc1)n1c(C2CC2)nc2ccccc21 (stereo unspecified) ?
ssDAF12 agonist: 1.9*; hgDAF-12 ag: 19.8*; DAX1 inh-1: 6.1*; hcDAF-12 act: 2.1; DAX1 inh confirm: 10.6*; SF1 AF2mut Luc: 5.2*; hgDAF12 ag: 15.9*; LXR ag 2: 0.8

Results for CCOC(=O)C(Cc1ccccc1)NC(=O)CCc1c(C)nc2nc(C)nn2c1C (stereo unspecified) ?
ssDAF12 agonist: -1.1; hgDAF-12 ag: -0.8; DAX1 inh-1: -0.5; hcDAF-12 act: 1.0; DAX1 inh-2: -0.4

How did Cc1cc(C(=O)O)cc(S(=O)(=O)Nc2c(C)nn(C)c2C)c1C do in these assays?
ssDAF12 agonist: -1.3; hgDAF-12 ag: -1.3; DAX1 inh-1: 0.0; hcDAF-12 act: -2.4; DAX1 inh-2: 1.4

How did O=c1cc(-c2ccc(O)cc2)oc2ccc3ccccc3c12 do in these assays?
ssDAF12 agonist: -1.9; hgDAF-12 ag: -11.9; DAX1 inh-1: -3.7; hcDAF-12 act: -3.3; DAX1 inh-2: -3.8

What do the screens show for `Cc1csc(NC(=O)c2ccc(C)c([N+](=O)[O-])c2)n1`?
ssDAF12 agonist: 0.8; hgDAF-12 ag: 14.5*; DAX1 inh-1: 5.9*; hcDAF-12 act: 11.6*; DAX1 inh-2: -0.8; DAX1 inh confirm: 7.7*; SF1 AF2mut Luc: 4.7*; LXRb hcDAF ctr: 1.6; hcDAF12 conf: 10.1*; hgDAF12 ag: 17.6*; LXR ag 2: 0.9

What do the screens show for `O=C(/C=C/c1ccc(O)c(O)c1)NC(=O)c1ccccc1O`?
ssDAF12 agonist: -0.3; hgDAF-12 ag: 14.9*; DAX1 inh-1: 4.6*; hcDAF-12 act: 6.5*; DAX1 inh-2: -0.3; DAX1 inh confirm: 8.1*; SF1 AF2mut Luc: 4.0*; hgDAF12 ag: 13.4*; LXR ag 2: 0.5
